Screens from PubChem.
PPC-1+TRAIL kill: kills PPC-1 cancer cells in the presence of TRAIL | PPC-1 cells + TRAIL, ATPLite viability luminescence | AID 1443 | cell killing (% activity), % at 4 µM or 5 µM | 220,000 tested, 0.41% active;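 active = cell killing above 50% in the first pass at 4 µM, then a duplicate retest at 5 µM averaging 50% or more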;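 also: plate controls were cells with TRAIL plus DMSO for no effect and medium-only wells lacking cells for full effect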
Platelet DG rel: modulates dense granule release in human platelets | human platelet-rich plasma, SFLLRN dense granule ATP release, luminescence | inhibition, %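 (compounds screened at 7.5 µM in platelet-rich plasma)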 | 300,000 tested, 0.22% active;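 active = mean replicate score, as percent of positive control, at or above 50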
TWEAK Fn14 block: blocks TWEAK-Fn14 interaction in a reporter cell assay; AID 1159606; TWEAK-stimulated Fn14 reporter cells, luciferase luminescence, 8 h; inhibition, % at 10 µM; 360,000 tested, 2% active; in the data active = inhibition above about 50%
TROY NFkB inh: blocks TROY-dependent signaling in reporter cells; Q293 LMP1-TROYcd NF-kB luciferase reporter, 4 h; AID 1347056; 360,000 tested, 0.98% active; inhibition, % at 10 µM;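 active = compounds whose plate-normalised and pattern-corrected inhibition of the luciferase reporter signal at the single screening dose is 50% or more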
HSP90 refold inh: blocks HSP90-mediated luciferase refolding in reticulocyte lysate. inhibition, % at 5.6 µM. AID 1789. 290,000 tested, 0.91% active. Rabbit reticulocyte lysate, luciferase refolding luminescence, 3 h;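 active = inhibition above the screen-wide mean plus 3 SD, computed separately per campaign, cut at about 16% in these data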;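 also: 0% = DMSO wells and 100% = 60 µM geldanamycin wells; inhibitors lower the luminescence because luciferase stays unfolded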
TRAIL sens C8: sensitizes caspase-8 expressing cells to TRAIL | NB7+C8 cells + TRAIL, ATPlite viability luminescence | inhibition (viability loss, TRAIL sensitization), % at 10 µM | 360,000 tested, 1% active;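 active = compounds causing at least 50% loss of cell viability in the single-dose screen, relative to plate controls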
PPC1 cytotox: kills PPC-1 cells; shares compounds with PPC-1+TRAIL kill; PPC-1 viability, ATPlite luminescence, overnight; cytotoxicity, % at 5 µM; 1,200 tested, 50% active; AID 1447;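 active = reconfirmed compounds whose average cytotoxicity reaches 50% or more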;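 also: 0% = DMSO-treated cells and 100% = wells holding medium but no cells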
HSP90 inh confirm: confirmation of HSP90 inhibitors; shares compounds with HSP90 refold inh; rabbit reticulocyte lysate, luciferase refolding luminescence, 3 h; inhibition, % at 5.9 µM; 2,300 tested, 64% active; AID 1846; in the data active = inhibition above about 18%;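 also: 0% = vehicle wells and 100% = reference inhibitor wells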
luciferase ctr: firefly luciferase inhibition, HSP90 counter-screen. shares compounds with HSP90 refold inh. purified native firefly luciferase, luminescence. inhibition, % at 5.9 µM. 2,300 tested, 48% active;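 active = inhibition above the mean inhibition of all tested sample wells plus 3 SD, cut at about 10% in these data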;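 also: 0% = DMSO with luciferase and 100% = wells lacking luciferase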
Target sequence (P08659 whole entry, looked up): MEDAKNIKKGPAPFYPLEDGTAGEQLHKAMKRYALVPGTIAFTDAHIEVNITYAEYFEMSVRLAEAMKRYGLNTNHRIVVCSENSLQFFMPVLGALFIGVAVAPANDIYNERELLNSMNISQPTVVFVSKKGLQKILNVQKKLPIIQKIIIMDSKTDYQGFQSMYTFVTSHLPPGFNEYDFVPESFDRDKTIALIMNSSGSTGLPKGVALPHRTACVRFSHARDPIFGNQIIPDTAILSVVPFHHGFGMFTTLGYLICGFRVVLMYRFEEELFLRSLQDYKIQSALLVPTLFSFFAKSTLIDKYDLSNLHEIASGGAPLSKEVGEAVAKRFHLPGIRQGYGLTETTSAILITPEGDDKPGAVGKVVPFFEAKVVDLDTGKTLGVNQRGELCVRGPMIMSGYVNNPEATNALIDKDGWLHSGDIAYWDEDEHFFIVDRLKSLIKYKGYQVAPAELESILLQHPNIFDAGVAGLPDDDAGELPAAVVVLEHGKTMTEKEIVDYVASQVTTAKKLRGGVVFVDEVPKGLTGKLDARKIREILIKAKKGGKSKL
* = called active by the depositor; / = not tested or not shown. This is a sample that favours compounds with a hit; in the whole collection about 3.5% have one here.

SMILES	PPC-1+TRAIL kill	Platelet DG rel	TWEAK Fn14 block	TROY NFkB inh	HSP90 refold inh	TRAIL sens C8	PPC1 cytotox	HSP90 inh confirm	luciferase ctr
COc1ccc2sc(NC(=O)c3ccco3)nc2c1	53*	22	70*	42	56*	68*	59*	60*	48*
COc1ccc(C(=O)Nc2ccc3ncccc3c2)cc1	/	7	75*	38	29*	83*	/	49*	29*
O=C(CN1C2CCCC1CC(NC(=O)c1ccco1)C2)Nc1ccccc1C(F)(F)F (stereo not drawn)	-2	3	31	8	2	5	/	/	/
O=C(NC1CCCC1)C(c1ccccn1)N(C(=O)c1csnn1)c1ccccc1F (stereo not drawn)	/	-2	15	0	-4	-11	/	/	/
CC(C)(C)C(=O)Nc1ccc(N=Nc2ccccc2)cc1	62*	9	4	83*	71*	82*	68*	79*	74*
Cc1cc(C(=O)COC(=O)c2cccnc2Cl)c(C)n1CC1CCCO1 (stereo not drawn)	79*	20	99*	88*	78*	16	77*	86*	82*
CC(C)Nc1nnc(SCC(=O)N2CCN(C(=O)c3ccco3)CC2)s1	/	/	-14	-5	/	6	/	/	/
COc1ccc2c(c1)c(C(=O)CN1CCc3ccccc3C1)c(C)n2C	-3	-11	-29	2	2	-12	/	/	/
O=C(COc1ccccc1[N+](=O)[O-])Nc1ccc2oc(=O)ccc2c1	/	4	-19	-3	-3	-14	/	/	/
COCCn1c(C)cc(C(=O)COC(=O)c2n[nH]c3ccccc23)c1C	82*	-2	86*	54*	44*	88*	84*	66*	69*
COC(=O)c1sc(NC(=S)NC(=O)c2ccc(F)cc2)nc1C	10	-8	/	/	0	/	/	/	/
Cc1ccccc1Nc1nc(N)c2ccccc2n1	58*	58*	53*	-34	18*	63*	54*	/	/
C/C(=N\NC(=O)c1n[nH]c2c1CCC2)c1cccs1	68*	36	96*	63*	33*	80*	67*	84*	72*
O=C(NCCc1ccccc1)c1ccc2c(c1)S(=O)(=O)c1ccccc1C2=O	/	-1	-14	-17	/	12	/	/	/
OC(CNCC1CCCO1)Cn1c2ccc(Cl)cc2c2cc(Cl)ccc21 (stereo not drawn)	18	-4	3	-20	2	41	/	/	/
CN(C)c1ccc(/C=C2/SC(=O)N(CCN=C3NS(=O)(=O)c4ccccc43)C2=O)cc1	26	5	-30	-47	-4	-3	/	/	/
CN(C)c1ccc(/C=C2\SC(=O)N(CCc3nnc(N)s3)C2=O)cc1	65*	-7	94*	77*	37*	81*	68*	85*	82*
CCCCCN=Cc1c(C)[nH]n(-c2nc3ccccc3s2)c1=O	91*	1	87*	39	26*	84*	91*	12	1
Cc1ccc(NC(=O)O/N=C/c2c(C)nn(C(C)(C)C)c2C)cc1Cl	10	-3	103*	82*	86*	21	/	87*	88*
Cc1nnc(SCc2cnc(-c3ccc(C(C)C)cc3)s2)n1C	91*	/	33	-9	38*	88*	91*	50*	41*
COc1cc(C)c(NC(=O)C2CCN(S(=O)(=O)c3cccs3)CC2)cc1OC	/	/	-12	-3	/	-10	/	/	/
Cc1ccc(C(O)(C(=O)NN(C(=O)c2ccccc2)c2ccccc2)c2ccc(C)cc2)cc1	5	7	34	16	0	-7	/	/	/
CCCCOc1ccc(-c2cc(C(=O)NNC(=S)NCC)c3ccccc3n2)cc1	90*	77*	-13	18	30*	87*	90*	52*	-2
Cn1cccc1/C=N/N1CCN(c2ccccc2)CC1	11	-1	16	-6	21*	0	/	6	-9
O=C(N/N=C/c1cccc([N+](=O)[O-])c1)c1ccc2c(c1)OCCO2	68*	27	4	-42	4	68*	68*	/	/
FC(F)Oc1ccc(C2=Nn3c(nnc3-c3ccccc3Cl)SC2)cc1OCC1CC1	/	/	-29	-6	/	-16	/	/	/
